The record followed here is PubChem BioAssay.

SMILES strings stand for the structures. Inconclusive results are not listed. Calls of active or inactive are those of the source.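 Rule for the calls, unless noted: active = inhibition above 54%, about 3 SD of non-fluorescent compounds; inactive = the rest.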

Experiment [1] in a line: rapamycin-like changes in RPL19A-GFP expression – cell-based, S. cerevisiae, multiplex flow cytometry, primary screen (AID 1862; in the data active = percent of DMSO control GFP below about 86%;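 note: lower values mimic rapamycin by blocking the RPL19A rise seen in DMSO cells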). Particulars: S. cerevisiae RPL19A-GFP strain, flow cytometry fluorescence, 3 h; at 10 µM; stronger effect = lower value.
Experiment [2] in a line: TOR pathway GLN3 branch reporter MEP2-GFP changes – S. cerevisiae, multiplex flow cytometry, primary screen (AID 1867;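 active = GFP response, as percent of the DMSO control, above the screen-wide mean plus 3 SD, about 139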;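 note: median GFP channel fluorescence of barcode-gated MEP2-GFP cells measured by flow cytometry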). Particulars: S. cerevisiae MEP2-GFP strain, 3 h, at 10 µM, stronger effect = higher value, 100% means same as DMSO wells.
The nature of experiment [3]: TOR pathway RTG branch CIT2 reporter changes – S. cerevisiae, GFP fusion, multiplex flow cytometry, primary screen (AID 1870;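 active = percent response above a set limit, the screen-wide mean plus 3 SD, cut at about 130% in these data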;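 note: barcoded CIT2-GFP strain pooled with four other GFP strains with rapamycin as positive control; median GFP fluorescence per well over plate mean of DMSO wells so 100% = DMSO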). Particulars: S. cerevisiae CIT2-GFP expression, 3 h, at 10 µM, stronger effect = higher value.
Experiment [4] is described as follows: TOR pathway LAP4-GFP level changes – S. cerevisiae, multiplex flow cytometry, primary screen (AID 1873;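 active = GFP signal, as percent of the solvent control, above the screen mean plus 3 SD, about 149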). Particulars: S. cerevisiae LAP4-GFP expression, 3 h, at 10 µM, stronger effect = higher value.
The nature of experiment [5]: yeast AGP1-GFP level changes, GLN3 branch – cell-based, multiplex flow cytometry, S. cerevisiae, primary screen (AID 1887;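 active = GFP signal above the screen-wide mean plus 3 SD, that is over about 124.5% of the solvent control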;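 note: AGP1-GFP fusion strain of S. cerevisiae within a five-strain barcoded multiplex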). Particulars: 3 h, at 10 µM, stronger effect = higher value.
Experiment [6] is described as follows: reduced mouse 2C T cell binding to pMHC/ICAM-1 vesicles – MLPCN validation set, flow cytometry, LFA-1/ICAM-1 modulator project, pilot screen (AID 2523;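 active = response below a set limit, under 55% cells CD8-positive and vesicle-bound, and CD8 cells' 90th-percentile brightness under 279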;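 for vesicle binding response: mean PE anti-B7-1 fluorescence of CD8+ cells relative to row control; 100% = QL9-loaded vesicles with DMSO vehicle in the same plate row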). Particulars: 2C mouse CD8+ T cells, at 7 µM, stronger effect = lower value; double positive events: measured here: CD8+/vesicle+ event percentage.
Experiment [7] addresses Integrin beta-1 (Homo sapiens) + Integrin alpha-4 (Homo sapiens) (UniProt P13612+P05556). The experiment is described as follows: alpha4beta1 integrin LIBS antibody binding reduction – U937 cells, HUTS-21 mAb, flow cytometry, validation set, VLA-4 allosteric modulator project, pilot screen (AID 2674;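 active = inhibition above 50%, about 3 SD of the validation set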;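 note: antibody binding induced by the VLA-4 ligand LDV present at three times its Kd; 0% = LDV ligand with antibody and no compound and 100% = antibody without LDV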). Particulars: HUTS-21 LIBS mAb binding, at 6.7 µM, stronger effect = higher value, binding induced by LDV ligand.

Experiment [8] in a line: calorie-restriction mimetic ROS inhibitors, yeast – validation compound set, pilot screen (AID 2706;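 active = superoxide response below 65% of plate, a cut near 3 SD across the whole screen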;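 note: yeast exposed to compound for one week at 30 degrees C before staining; 100% = mean of all compound wells on the same plate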). Particulars: S. cerevisiae aging, superoxide DHE fluorescence; at 10 µM; stronger effect = lower value.
For experiment [9], the target named is Beta-adrenergic receptor kinase 1 (Homo sapiens) (UniProt P25098). The experiment is described as follows: GRK2 binders displacing RNA aptamer, biochemical, validation, human GRK2, bead flow cytometry (AID 488806;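 active = aptamer binding inhibition above 30%, about 3 SD of noise from non-fluorescent compounds; inactive = inhibition at or below 30%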). Particulars: bead-bound GRK2, FAM-aptamer displacement, at 10 µM, stronger effect = higher value.
Sequence of Beta-adrenergic receptor kinase 1 (Homo sapiens) (P25098 whole entry, looked up): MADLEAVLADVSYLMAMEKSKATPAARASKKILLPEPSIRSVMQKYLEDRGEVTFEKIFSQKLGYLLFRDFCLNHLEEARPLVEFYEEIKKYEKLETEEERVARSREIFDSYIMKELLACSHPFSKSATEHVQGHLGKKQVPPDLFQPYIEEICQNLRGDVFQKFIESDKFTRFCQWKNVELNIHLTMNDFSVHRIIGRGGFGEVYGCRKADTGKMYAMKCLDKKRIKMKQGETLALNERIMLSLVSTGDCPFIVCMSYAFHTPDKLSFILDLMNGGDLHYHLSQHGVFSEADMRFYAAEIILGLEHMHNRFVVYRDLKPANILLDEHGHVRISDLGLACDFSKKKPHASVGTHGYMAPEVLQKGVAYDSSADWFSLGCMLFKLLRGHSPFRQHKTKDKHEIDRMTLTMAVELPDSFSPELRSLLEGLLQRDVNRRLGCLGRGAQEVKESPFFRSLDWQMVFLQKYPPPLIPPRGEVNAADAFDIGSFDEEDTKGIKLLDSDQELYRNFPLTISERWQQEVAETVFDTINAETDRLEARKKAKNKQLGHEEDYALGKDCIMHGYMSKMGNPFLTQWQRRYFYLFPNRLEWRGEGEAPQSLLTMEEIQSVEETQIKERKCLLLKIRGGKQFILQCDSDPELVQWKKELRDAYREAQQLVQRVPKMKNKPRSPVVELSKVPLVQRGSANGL
Experiment [10] addresses Beta-2 adrenergic receptor (Homo sapiens) (UniProt P07550). Kind of experiment: agonist-induced loss of surface beta2AR – cell-based, FAP fluorogen, flow cytometry, validation set, pilot screen (AID 504459;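 active = percent response above 42, roughly 3 SD of non-fluorescent test compounds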;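 note: agonist-driven loss of surface beta2AR via internalization measured by FAP dye flow cytometry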). Particulars: Am2.2-beta2AR cells, at 10 µM, stronger effect = higher value.
Experiment [11] concerns the target AP-2 complex subunit beta (Homo sapiens) (UniProt P63010). Kind of experiment: beta-arrestin/AP2 interaction blockers – biochemical, validation set, GST-AP2 beads, flow cytometry, pilot screen (AID 504541).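 Note: AP2 carries R879A mutation and is captured from E. coli lysate; bead-bound FITC arrestin peptide fluorescence measuring arrestin peptide binding to AP2; 0% = DMSO wells and 100% = excess unlabeled arrestin peptide control.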 Particulars: FITC arrestin peptide, at 10 µM, stronger effect = higher value, AP2 beta2 appendage fragment, R879A mutant.
Experiment [12] is described as follows: cytosolic pH regulators acting via V-ATPase – S. cerevisiae, pHLuorin, HTS validation (AID 504600; in the data active = response above about 15%;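 note: plate controls were DMSO for no effect and reference compound for full effect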). Particulars: V-ATPase proton transport, at 10 µM, stronger effect = higher value.
The subject of experiment [13] is anti-desmoglein-3 scFv antibody binding to human DSG3. The experiment is described as follows: blockers of pathogenic pemphigus antibody–desmoglein-3 binding – biochemical, validation compound set, bead-based, flow cytometry, pilot screen (AID 588368;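 active = binding below the plate cutoff, the plate median minus 3 SD, with a reading above zero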;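 note: signal is the median channel fluorescence of bead-bound GFP antibody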). Particulars: Protein G beads, DSG3-Fc, scFv-GFP binding, at 10 µM, stronger effect = lower value.
Experiment [14] is described as follows: Nile Red efflux blockade in pump-expressing yeast – validation compound set, multiplex, phenotypic, pilot screen (AID 588506;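 active = efflux inhibition above 0.42, the validation set average plus 4 SD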;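 note: Nile Red retained in cells so higher fluorescence means more efflux inhibition; 0 = negative control wells and 1 = enniatin B 25 µM full block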). Particulars: S. cerevisiae pump-expressing triplex, Nile Red efflux flow cytometry; at 10 µM; stronger effect = higher value; the pumps come from Candida albicans.
For experiment [15], the target named is ATP-binding cassette sub-family B member 6 (Homo sapiens) (UniProt Q9NP58). The experiment is described as follows: blockers of ABCB6-driven porphyrin uptake – K562-ABCB6 cells, flow cytometry, validation set, pilot screen (AID 588550;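 active = inhibition above the screen-wide mean plus 3 SD, about 51%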;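 note: 0% = DMSO wells and 100% = benzethonium chloride 70 µM positive control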). Particulars: K562-ABCB6 porphyrin accumulation, 1 h, at 10 µM, stronger effect = higher value.
Sequence of ATP-binding cassette sub-family B member 6 (Homo sapiens) (Q9NP58 whole entry, looked up): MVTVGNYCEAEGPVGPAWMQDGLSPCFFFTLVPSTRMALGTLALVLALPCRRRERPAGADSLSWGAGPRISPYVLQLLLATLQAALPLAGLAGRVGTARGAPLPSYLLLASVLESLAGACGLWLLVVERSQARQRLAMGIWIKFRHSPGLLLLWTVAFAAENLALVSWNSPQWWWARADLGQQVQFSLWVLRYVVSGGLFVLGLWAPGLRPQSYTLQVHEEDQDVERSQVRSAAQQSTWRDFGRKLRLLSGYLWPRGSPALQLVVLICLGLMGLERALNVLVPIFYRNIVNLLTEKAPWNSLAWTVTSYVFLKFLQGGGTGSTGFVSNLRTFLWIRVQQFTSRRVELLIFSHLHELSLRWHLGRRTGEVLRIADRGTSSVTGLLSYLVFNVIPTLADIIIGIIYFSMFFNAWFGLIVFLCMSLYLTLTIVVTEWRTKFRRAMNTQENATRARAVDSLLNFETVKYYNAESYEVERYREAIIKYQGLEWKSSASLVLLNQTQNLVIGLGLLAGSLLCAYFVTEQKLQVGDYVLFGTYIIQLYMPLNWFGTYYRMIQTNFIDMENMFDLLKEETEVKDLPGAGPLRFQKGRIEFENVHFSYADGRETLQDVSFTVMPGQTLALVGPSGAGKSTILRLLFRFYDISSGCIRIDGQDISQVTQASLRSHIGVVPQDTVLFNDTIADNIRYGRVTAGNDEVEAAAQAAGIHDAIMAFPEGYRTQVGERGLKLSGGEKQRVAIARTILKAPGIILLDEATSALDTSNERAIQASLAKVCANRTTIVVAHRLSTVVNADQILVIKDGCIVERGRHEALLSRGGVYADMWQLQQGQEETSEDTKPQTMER
Experiment [16] can be described thus: AML differentiation inducers, ER-HoxA9 marrow cells – cell-based, GFP/MAC1 double positive, flow cytometry, validation set, primary screen (AID 588685;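 active = differentiation response of at least 50%, scaled between solvent and reference control, from cells with both markers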;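 note: compound exposure lasts four days before antibody staining and flow analysis; 0% = DMSO wells and 100% = 5 µM fulvestrant positive control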). Particulars: stronger effect = higher value, normalized: vehicle 0, fulvestrant 100.

Sequence of AP-2 complex subunit beta (Homo sapiens) (P63010 whole entry, looked up, the tested form may be a part, one chain of several): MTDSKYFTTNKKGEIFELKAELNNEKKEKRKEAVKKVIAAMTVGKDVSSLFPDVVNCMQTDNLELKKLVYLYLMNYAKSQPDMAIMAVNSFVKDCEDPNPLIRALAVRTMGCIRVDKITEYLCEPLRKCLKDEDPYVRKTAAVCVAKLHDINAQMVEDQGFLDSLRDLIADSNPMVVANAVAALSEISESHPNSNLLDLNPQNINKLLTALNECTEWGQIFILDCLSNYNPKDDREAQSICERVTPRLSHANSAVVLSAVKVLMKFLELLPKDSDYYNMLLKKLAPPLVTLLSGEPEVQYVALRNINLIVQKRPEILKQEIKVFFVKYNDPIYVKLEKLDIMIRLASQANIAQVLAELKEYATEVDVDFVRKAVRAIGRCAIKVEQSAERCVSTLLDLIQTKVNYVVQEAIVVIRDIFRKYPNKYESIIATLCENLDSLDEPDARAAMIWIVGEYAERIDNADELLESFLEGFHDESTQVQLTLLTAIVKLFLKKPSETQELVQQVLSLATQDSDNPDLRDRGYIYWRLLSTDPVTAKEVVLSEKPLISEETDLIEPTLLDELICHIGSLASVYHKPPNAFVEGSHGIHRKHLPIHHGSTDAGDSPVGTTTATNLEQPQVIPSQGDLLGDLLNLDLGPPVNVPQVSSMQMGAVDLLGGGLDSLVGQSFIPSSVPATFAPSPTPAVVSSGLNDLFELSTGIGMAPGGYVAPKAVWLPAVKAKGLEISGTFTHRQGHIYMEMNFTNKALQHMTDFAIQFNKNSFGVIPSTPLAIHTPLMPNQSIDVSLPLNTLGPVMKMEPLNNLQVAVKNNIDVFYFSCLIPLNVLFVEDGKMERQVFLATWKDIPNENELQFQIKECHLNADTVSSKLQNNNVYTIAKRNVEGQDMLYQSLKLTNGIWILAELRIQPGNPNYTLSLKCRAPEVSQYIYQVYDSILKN
Sequence of Integrin beta-1 (Homo sapiens) + Integrin alpha-4 (Homo sapiens) (P05556 whole entry, looked up): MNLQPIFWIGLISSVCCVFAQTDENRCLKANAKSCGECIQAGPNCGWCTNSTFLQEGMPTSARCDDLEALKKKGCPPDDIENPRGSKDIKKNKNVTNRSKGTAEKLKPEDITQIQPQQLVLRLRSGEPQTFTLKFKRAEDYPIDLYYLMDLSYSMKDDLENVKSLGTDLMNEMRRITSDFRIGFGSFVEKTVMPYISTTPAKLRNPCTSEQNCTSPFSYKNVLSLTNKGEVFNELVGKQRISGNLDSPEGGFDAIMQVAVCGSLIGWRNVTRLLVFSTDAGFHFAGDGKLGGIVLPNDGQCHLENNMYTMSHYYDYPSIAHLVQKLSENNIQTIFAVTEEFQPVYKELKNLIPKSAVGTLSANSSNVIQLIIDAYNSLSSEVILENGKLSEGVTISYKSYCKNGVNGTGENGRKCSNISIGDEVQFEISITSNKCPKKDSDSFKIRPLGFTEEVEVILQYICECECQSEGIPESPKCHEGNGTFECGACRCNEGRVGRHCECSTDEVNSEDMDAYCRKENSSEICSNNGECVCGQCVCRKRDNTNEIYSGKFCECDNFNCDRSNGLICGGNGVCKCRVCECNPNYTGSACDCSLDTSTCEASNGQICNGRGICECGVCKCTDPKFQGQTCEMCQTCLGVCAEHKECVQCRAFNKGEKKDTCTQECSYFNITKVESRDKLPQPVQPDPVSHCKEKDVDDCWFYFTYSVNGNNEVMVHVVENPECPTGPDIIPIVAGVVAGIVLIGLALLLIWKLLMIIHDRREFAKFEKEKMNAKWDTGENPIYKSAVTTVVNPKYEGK
Sequence of Integrin beta-1 (Homo sapiens) + Integrin alpha-4 (Homo sapiens) (P13612 whole entry, looked up): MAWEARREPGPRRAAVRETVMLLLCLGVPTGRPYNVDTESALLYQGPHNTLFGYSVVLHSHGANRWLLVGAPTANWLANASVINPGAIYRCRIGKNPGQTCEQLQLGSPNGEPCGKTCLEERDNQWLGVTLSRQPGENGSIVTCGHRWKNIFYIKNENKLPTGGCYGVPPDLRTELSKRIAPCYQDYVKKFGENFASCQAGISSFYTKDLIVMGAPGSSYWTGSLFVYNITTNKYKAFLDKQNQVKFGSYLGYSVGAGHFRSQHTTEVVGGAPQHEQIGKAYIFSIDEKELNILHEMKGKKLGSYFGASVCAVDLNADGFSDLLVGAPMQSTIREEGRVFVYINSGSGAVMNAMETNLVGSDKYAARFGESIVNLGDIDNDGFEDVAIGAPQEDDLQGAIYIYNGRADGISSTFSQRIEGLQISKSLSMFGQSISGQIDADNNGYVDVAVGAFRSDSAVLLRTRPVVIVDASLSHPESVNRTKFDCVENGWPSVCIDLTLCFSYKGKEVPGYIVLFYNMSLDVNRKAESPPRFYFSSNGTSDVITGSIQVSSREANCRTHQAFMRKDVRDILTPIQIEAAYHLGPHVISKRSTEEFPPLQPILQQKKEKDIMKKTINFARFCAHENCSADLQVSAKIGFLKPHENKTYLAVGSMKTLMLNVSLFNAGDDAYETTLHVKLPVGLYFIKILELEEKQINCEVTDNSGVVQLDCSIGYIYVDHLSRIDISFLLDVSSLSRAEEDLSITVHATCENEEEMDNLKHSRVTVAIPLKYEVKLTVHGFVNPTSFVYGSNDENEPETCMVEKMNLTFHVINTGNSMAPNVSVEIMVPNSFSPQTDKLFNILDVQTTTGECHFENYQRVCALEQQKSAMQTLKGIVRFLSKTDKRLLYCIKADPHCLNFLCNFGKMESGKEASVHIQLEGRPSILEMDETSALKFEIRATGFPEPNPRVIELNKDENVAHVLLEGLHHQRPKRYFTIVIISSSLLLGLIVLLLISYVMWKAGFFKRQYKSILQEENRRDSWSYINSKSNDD
Sequence of Beta-2 adrenergic receptor (Homo sapiens) (P07550 whole entry, looked up): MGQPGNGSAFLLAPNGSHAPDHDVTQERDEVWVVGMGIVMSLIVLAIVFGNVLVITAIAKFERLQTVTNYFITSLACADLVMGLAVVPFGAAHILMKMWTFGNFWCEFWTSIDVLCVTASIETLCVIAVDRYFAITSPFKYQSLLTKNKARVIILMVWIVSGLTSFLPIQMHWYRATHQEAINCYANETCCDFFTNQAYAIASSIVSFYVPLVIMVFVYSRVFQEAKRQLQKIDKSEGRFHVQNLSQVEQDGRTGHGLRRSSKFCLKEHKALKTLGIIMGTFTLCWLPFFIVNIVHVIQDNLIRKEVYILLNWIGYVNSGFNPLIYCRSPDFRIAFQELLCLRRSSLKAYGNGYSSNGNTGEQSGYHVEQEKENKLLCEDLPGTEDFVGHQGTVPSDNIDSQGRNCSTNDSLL

For the compound `CCOC(=O)c1ncn2c1CN(C)C(=O)c1cc(F)ccc1-2`, the percent of DMSO control GFP in [1] is 101% (inactive). For the same compound, the GFP response vs DMSO in experiment [2] is 96.6% (inactive); in experiment [4], 107% (inactive). For the same compound, in experiment [3], the percent response of DMSO control is 96.5% (inactive). The GFP response, % of DMSO in experiment [5] was 105% (inactive). This compound yielded a double positive events in experiment [6] of 58.4%. For the same compound, the vesicle binding response in experiment [6] was 200% (inactive). Further, the inhibition in experiment [7] was 8.29% (inactive); in [11], -0.66% (inactive); in experiment [15], 0% (inactive). Further, the superoxide response (% of plate) in [8] is 115% (inactive). In experiment [9], the aptamer binding inhibition was 1% (inactive). Moreover, the results for the response in [10] and in experiment [12] were 3.78% (inactive) and 2.2% (inactive), respectively. Also, the binding (% of control) in experiment [13] is 97.7% (inactive). Besides, the efflux inhibition (fraction of control) in experiment [14] was -0.025 (inactive). In addition, the differentiation response in experiment [16] was 7.13% (inactive).

`Cn1c(=O)c2c(ncn2CCO)n(C)c1=O`: in experiment [1], the percent of DMSO control GFP is 102% (inactive). Also, the GFP response vs DMSO in [2] is 112% (inactive); in [4], 88.6% (inactive). In experiment [3], the percent response of DMSO control is 116% (inactive). For the same compound, the GFP response, % of DMSO in [5] was 101% (inactive). In addition, the double positive events in experiment [6] is 63.6%. Besides, in experiment [6], the vesicle binding response is 250% (inactive). Moreover, the inhibition in experiment [7] is -32.3% (inactive); in experiment [11], -1.93% (inactive); in experiment [15], 6% (inactive). Further, in experiment [8], the superoxide response (% of plate) was 98.5% (inactive). The aptamer binding inhibition in [9] was -2% (inactive). Also, the response was 15.1% (inactive) in experiment [10] and 0.08% (inactive) in experiment [12]. For the same compound, in experiment [13], the binding (% of control) was 106% (inactive). Also, in experiment [14], the efflux inhibition (fraction of control) was -0.17 (inactive). Besides, the differentiation response in experiment [16] was 1.64% (inactive).

On to `OC(C#CCN1CCCC1)(c1ccccc1)c1cccnc1` (centres undefined), for which, in experiment [1], the percent of DMSO control GFP was 98.9% (inactive). Also, the GFP response vs DMSO in [2] was 101% (inactive); in [4] it was 103% (inactive). The percent response of DMSO control in [3] was 98.3% (inactive). In addition, in experiment [5], the GFP response, % of DMSO is 107% (inactive). The compound further showed a double positive events in experiment [6] of 60.3%. The vesicle binding response in experiment [6] was 166% (inactive). Further, the results for the inhibition in experiment [7], in [11] and in experiment [15] were 11.7% (inactive), -2.57% (inactive) and -14% (inactive), respectively. Also, the superoxide response (% of plate) in experiment [8] was 83.2% (inactive). Further, in [9], the aptamer binding inhibition is 6% (inactive). For the same compound, the response was -14.6% (inactive) in experiment [10] and 1.86% (inactive) in experiment [12]. Further, the binding (% of control) in experiment [13] was 108% (inactive). Further, the efflux inhibition (fraction of control) in [14] was -0.09 (inactive). In addition, the differentiation response in experiment [16] is 14.7% (inactive).

With `COc1ccc(-n2cc(CNCc3cccnc3)c(-c3cccc(F)c3)n2)cc1`, the percent of DMSO control GFP in experiment [1] was 105% (inactive). Besides, the GFP response vs DMSO in [2] was 97.2% (inactive); in experiment [4], 110% (inactive). Also, the percent response of DMSO control in experiment [3] was 115% (inactive). In experiment [5], the GFP response, % of DMSO is 99.1% (inactive). In experiment [6], this compound had a double positive events of 64.8%. The vesicle binding response in experiment [6] was 314% (inactive). Moreover, the figures for the inhibition in [7], in [11] and in experiment [15] were -4.6% (inactive), -5.67% (inactive) and 20% (inactive), respectively. Besides, in [8], the superoxide response (% of plate) was 89.3% (inactive). The aptamer binding inhibition in experiment [9] is 0% (inactive). For the same compound, the response is -13.2% (inactive) in experiment [10] and -0.1% (inactive) in experiment [12]. In addition, the binding (% of control) in experiment [13] was 104% (inactive). Also, in experiment [14], the efflux inhibition (fraction of control) was -0.26 (inactive). Also, the differentiation response in [16] is 4.15% (inactive).

Consider `COc1ccc(CCNC(=O)c2ccc(Cl)cc2)cc1OC`, for which the percent of DMSO control GFP in [1] is 103% (inactive). Further, the figures for the GFP response vs DMSO in experiment [2] and in experiment [4] were 109% (inactive) and 121% (inactive), respectively. Also, the percent response of DMSO control in experiment [3] was 107% (inactive). The GFP response, % of DMSO in experiment [5] was 111% (inactive). In [6], the double positive events was found to be 59.6%. In [6], the vesicle binding response was 196% (inactive). Further, the values for the inhibition in experiment [7], in experiment [11] and in experiment [15] were 2.93% (inactive), -0.98% (inactive) and -7% (inactive), respectively. For the same compound, the superoxide response (% of plate) in experiment [8] was 107% (inactive). Besides, the aptamer binding inhibition in [9] was -1% (inactive). The response in [10] was 6.98% (inactive); in experiment [12], -0.59% (inactive). In experiment [13], the binding (% of control) was 104% (inactive). Besides, the efflux inhibition (fraction of control) in [14] is 0.39 (inactive). Also, in experiment [16], the differentiation response is -17.7% (inactive).

As for `CNC(=O)Oc1ccc2c(c1)[C@]1(C)CCN(C)[C@@H]1N2C`, in experiment [1], the percent of DMSO control GFP was 104% (inactive). The GFP response vs DMSO in [2] was 102% (inactive); in [4] it was 112% (inactive). In addition, the percent response of DMSO control in [3] was 86% (inactive). Moreover, the GFP response, % of DMSO in experiment [5] was 122% (inactive). Moreover, in [6], the double positive events is 62.8%. In addition, in experiment [6], the vesicle binding response is 183% (inactive). Also, the figures for the inhibition in experiment [7], in [11] and in [15] were 5.69% (inactive), -9.24% (inactive) and 4% (inactive), respectively. The superoxide response (% of plate) in experiment [8] was 98.7% (inactive). In addition, the aptamer binding inhibition in experiment [9] is 3% (inactive). In addition, the figures for the response in experiment [10] and in [12] were -21.5% (inactive) and -0.59% (inactive), respectively. In [13], the binding (% of control) is 104% (inactive). Moreover, in [14], the efflux inhibition (fraction of control) was 0.12 (inactive). In addition, in experiment [16], the differentiation response is -4.99% (inactive).

Regarding `Cc1ccnc2c1NC(=O)c1cccnc1N2C1CC1`, the percent of DMSO control GFP in [1] is 102% (inactive). Further, the GFP response vs DMSO in [2] is 98.3% (inactive); in experiment [4], 98% (inactive). Moreover, the percent response of DMSO control in [3] is 115% (inactive). The GFP response, % of DMSO in [5] was 99.4% (inactive). The same compound came in with a double positive events in experiment [6] of 66.5%. In addition, the vesicle binding response in [6] was 295% (inactive). Also, the inhibition in experiment [7] was 2.66% (inactive); in experiment [11], -5.17% (inactive); in [15] it was 2% (inactive). For the same compound, the superoxide response (% of plate) in [8] was 108% (inactive). The aptamer binding inhibition in experiment [9] is 4% (inactive). The figures for the response in [10] and in experiment [12] were -1.22% (inactive) and 0.42% (inactive), respectively. Further, the binding (% of control) in [13] is 99.2% (inactive). For the same compound, in experiment [14], the efflux inhibition (fraction of control) is -0.17 (inactive). For the same compound, in experiment [16], the differentiation response is 2.2% (inactive).
